# Test results as given in PubChem BioAssay (Tox21).
# Values without a mark were called inactive. Results filed as inconclusive are left out. Where a call stands in place of a potency, no number is given. Active and inactive are the calls of the source. Calls come from the whole dose curve; as a rule, active = well fitted curve in the direction sought with a large enough effect in the repeat runs; inconclusive = weak or mixed curves; inactive = no such curve, though single readings can be large; an effect the other way counts as inactive or inconclusive.
# Assays:
# [1] = qHTS RealTime-Glo MT Cell Viability Assay in HepG2 cells - 40 hour (AID 1224870); note: nearly all actives have a fitted effect of over 50% in size
# Summary of the method: (§1)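 HepG2 cells (600/well) mixed with RealTime-Glo MT reagent, settled 5 h at 37 C/5% CO2 before compound addition. Nonlytic NanoLuc luminescence from viable-cell prosubstrate reduction read repeatedly during 40 h treatment at 37 C.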
# [2] = A CellTox Green Cytotoxicity Assay to monitor cytotoxicity in HEK293 cells - 40 hour (AID 1224871); note: nearly all actives have a fitted effect of over 45% in size
# Summary of the method: (§2)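 Cytotoxicity was tracked continuously in HEK293 cells by a DNA-binding dye excluded from viable cells. Compounds were transferred in DMSO 5 h after seeding; fluorescence was recorded at intervals up to 40 h.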
# [3] = qHTS RealTime-Glo MT Cell Viability Assay in HEK293 cells - 16 hour (AID 1224872); note: top concentration of the series differs between compounds; nearly all actives have a fitted effect of over 50% in size
# Summary of the method: (§3)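 HEK293 cells seeded with NanoLuc/prosubstrate reagent, rested 5 h at 37 C, then dosed and kept at 37 C up to 40 h. Nonlytic real-time luminescence from viable cells read at 0, 8, 16, 24, 32 and 40 h.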
# [4] = qHTS RealTime-Glo MT Cell Viability Assay in HepG2 cells - 8 hour (AID 1224873); note: nearly all actives have a fitted effect of over 55% in size
# Summary of the method: as §1
# [5] = qHTS RealTime-Glo MT Cell Viability Assay in HEK293 cells - 40 hour (AID 1224874); details: RealTime-Glo luminescence; max response: active compounds read low; note: nearly all actives have a fitted effect of over 50% in size
# Summary of the method: (§4)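 Nonlytic bioluminescent viability monitoring. HEK293 at 600 cells/well with reagent; 5 h settle; compound transfer by pintool; plates held at 37 C and read at set time points.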
# [6] = A CellTox Green Cytotoxicity Assay to monitor cytotoxicity in HEK293 cells - 24 hour (AID 1224875); note: series mostly up to about 77 µM; nearly all actives have a fitted effect of over 45% in size
# Summary of the method: as §2
# [7] = A CellTox Green Cytotoxicity Assay to monitor cytotoxicity in HepG2 cells - 16 hour (AID 1224876); note: nearly all actives have a fitted effect of over 45% in size
# Summary of the method: (§5)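 Real-time, homogeneous cytotoxicity readout: dead-cell DNA staining by CellTox Green in HepG2 monolayers, fluorescence measured at timed intervals up to 40 h of continuous compound exposure.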
# [8] = qHTS RealTime-Glo MT Cell Viability Assay in HepG2 cells - 32 hour (AID 1224877); note: nearly all actives have a fitted effect of over 55% in size
# Summary of the method: (§6)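 HepG2 cells (600/well) were dispensed with RealTime-Glo reagents, incubated 5 h at 37 °C, then treated with compounds in DMSO for up to 40 h. Nonlytic NanoLuc luminescence reflecting viable cells was read at each stated time point.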
# [9] = A CellTox Green Cytotoxicity Assay to monitor cytotoxicity in HepG2 cells - 24 hour (AID 1224878); note: nearly all actives have a fitted effect of over 45% in size
# Summary of the method: as §5
# [10] = A CellTox Green Cytotoxicity Assay to monitor cytotoxicity in HepG2 cells - 40 hour (AID 1224879); note: nearly all actives have a fitted effect of over 40% in size
# Summary of the method: as §5
# [11] = qHTS RealTime-Glo MT Cell Viability Assay in HEK293 cells - 0 hour (AID 1224880)
# Summary of the method: as §4
# [12] = A CellTox Green Cytotoxicity Assay to monitor cytotoxicity in HEK293 cells - 32 hour (AID 1224881); note: nearly all actives have a fitted effect of over 40% in size
# Summary of the method: as §2
# [13] = A CellTox Green Cytotoxicity Assay to monitor cytotoxicity in HepG2 cells - 0 hour (AID 1224882); note: nearly all actives have a fitted effect of over 35% in size
# Summary of the method: as §5
# [14] = A CellTox Green Cytotoxicity Assay to monitor cytotoxicity in HepG2 cells - 32 hour (AID 1224883); note: nearly all actives have a fitted effect of over 50% in size
# Summary of the method: as §5
# [15] = A CellTox Green Cytotoxicity Assay to monitor cytotoxicity in HEK293 cells - 8 hour (AID 1224884); note: nearly all actives have a fitted effect of over 35% in size
# Summary of the method: as §2
# [16] = qHTS RealTime-Glo MT Cell Viability Assay in HepG2 cells - 16 hour (AID 1224885); note: nearly all actives have a fitted effect of over 50% in size
# Summary of the method: as §6
# [17] = qHTS RealTime-Glo MT Cell Viability Assay in HEK293 cells - 24 hour (AID 1224886); note: nearly all actives have a fitted effect of over 50% in size; note: potency is the fitted concentration of half-maximal effect
# Summary of the method: as §3
# [18] = qHTS RealTime-Glo MT Cell Viability Assay in HEK293 cells - 8 hour (AID 1224887)
# Summary of the method: as §4
# [19] = A CellTox Green Cytotoxicity Assay to monitor cytotoxicity in HEK293 cells - 16 hour (AID 1224888); note: nearly all actives have a fitted effect of over 35% in size
# Summary of the method: as §2
# [20] = qHTS RealTime-Glo MT Cell Viability Assay in HepG2 cells - 0 hour (AID 1224889); note: nearly all actives have a fitted effect of over 50% in size
# Summary of the method: as §6
Compound,Potency [1],Potency [2],Potency [3],outcome [4],max response [5],Potency [6],Potency [7],Potency [8],Potency [9],Potency [10],Potency [11],Potency [12],Potency [13],Potency [14],Potency [15],outcome [16],Potency [17],Potency [18],Potency [19],Potency [20]
O=C1C=CCCC1,inactive,inactive,inactive,inactive,-0.315%,inactive,inactive,inactive,inactive,inactive,inactive,inactive,inactive,inactive,inactive,inactive,inactive,inactive,inactive,inactive
CCCc1ccc(OC)cc1,inactive,inactive,inactive,inactive,11.9%,inactive,inactive,inactive,inactive,inactive,inactive,inactive,inactive,inactive,inactive,inactive,inactive,inactive,inactive,inactive
Cc1c(Cl)cccc1Nc1ccccc1C(=O)O,inactive,inactive,inactive,inactive,-5.01%,inactive,inactive,inactive,inactive,inactive,inactive,inactive,inactive,inactive,inactive,inactive,inactive,inactive,inactive,inactive
CC(C)(C)c1cc(C=O)cc(C(C)(C)C)c1O,inactive,inactive,inactive,inactive,-0.177%,inactive,inactive,inactive,inactive,inactive,inactive,inactive,inactive,inactive,inactive,inactive,inactive,inactive,inactive,inactive
Cc1c(Nc2ncccc2C(=O)O)cccc1C(F)(F)F,inactive,inactive,inactive,inactive,0.365%,inactive,inactive,inactive,inactive,inactive,inactive,inactive,inactive,inactive,inactive,,inactive,inactive,inactive,inactive
O=C(O)c1cc(C(=O)O)c(C(=O)O)cc1C(=O)O,inactive,inactive,inactive,inactive,0.796%,inactive,inactive,inactive,inactive,inactive,inactive,inactive,inactive,inactive,inactive,inactive,inactive,inactive,inactive,inactive
COc1cc(C)c(Cc2cnc(N)nc2N)cc1OC,inactive,inactive,inactive,inactive,5.82%,inactive,inactive,inactive,inactive,inactive,inactive,inactive,inactive,inactive,inactive,inactive,inactive,inactive,inactive,inactive
Cc1ccc2ccccc2c1[N+](=O)[O-],inactive,inactive,inactive,inactive,5.94%,inactive,inactive,inactive,inactive,inactive,inactive,inactive,inactive,inactive,inactive,inactive,,inactive,inactive,inactive
CCCCCCCCNC,inactive,inactive,inactive,inactive,3.01%,inactive,inactive,inactive,inactive,inactive,inactive,inactive,inactive,inactive,inactive,inactive,inactive,inactive,inactive,inactive
O=C1OC(=O)C2CC=CCC12 (stereo unspecified),inactive,inactive,inactive,inactive,0.701%,inactive,inactive,inactive,inactive,inactive,inactive,inactive,inactive,inactive,inactive,inactive,inactive,inactive,inactive,inactive
CC(=O)Oc1cccc2c1C(=O)c1c(OC(C)=O)cc(C(=O)O)cc1C2=O,inactive,inactive,inactive,inactive,-10.8%,inactive,inactive,inactive,inactive,inactive,inactive,inactive,inactive,inactive,inactive,inactive,inactive,inactive,inactive,inactive
C(/C=C/C=C/Nc1ccccc1)=Nc1ccccc1,inactive,inactive,inactive,inactive,-15.7%,inactive,inactive,inactive,inactive,inactive,inactive,inactive,inactive,inactive,inactive,inactive,inactive,inactive,inactive,inactive
OCCc1ccncc1,inactive,inactive,inactive,inactive,-8.09%,inactive,inactive,inactive,inactive,inactive,inactive,inactive,inactive,inactive,inactive,inactive,,inactive,inactive,inactive
O=[N+]([O-])c1ccc(Cl)cc1Cl,inactive,inactive,inactive,inactive,2.44%,inactive,inactive,inactive,inactive,inactive,inactive,inactive,inactive,inactive,inactive,inactive,inactive,inactive,inactive,inactive
CC[C@H](NC(C)C)[C@H](O)c1ccc(O)c2[nH]c(=O)ccc12,inactive,inactive,inactive,inactive,5.21%,inactive,inactive,inactive,inactive,inactive,inactive,inactive,inactive,inactive,inactive,,inactive,inactive,inactive,inactive
OCC(O)c1ccccc1 (stereo unspecified),inactive,inactive,inactive,inactive,-20.6%,inactive,inactive,inactive,inactive,inactive,inactive,inactive,inactive,inactive,inactive,,inactive,inactive,inactive,inactive
CC(CCl)OC(C)CCl (stereo unspecified),inactive,inactive,inactive,inactive,-1.61%,inactive,inactive,inactive,inactive,inactive,inactive,inactive,inactive,inactive,inactive,inactive,inactive,inactive,inactive,inactive
NCCOCCOCCN,inactive,inactive,inactive,inactive,-14%,inactive,inactive,inactive,inactive,inactive,inactive,inactive,inactive,inactive,inactive,inactive,,inactive,inactive,inactive
CCCC(=O)OCCC(C)C,inactive,inactive,inactive,inactive,-1.39%,inactive,inactive,inactive,inactive,inactive,inactive,inactive,inactive,inactive,inactive,inactive,,inactive,inactive,inactive
CCC(=O)O[C@@H]1C[C@H]2CC[C@]1(C)C2(C)C,inactive,inactive,inactive,inactive,-11.1%,inactive,inactive,inactive,inactive,inactive,inactive,inactive,inactive,inactive,inactive,inactive,inactive,inactive,inactive,inactive
CC(COc1ccccc1)NC(C)C(O)c1ccc(O)cc1 (stereo unspecified),inactive,inactive,inactive,inactive,-6.13%,inactive,inactive,inactive,inactive,inactive,inactive,inactive,inactive,inactive,inactive,inactive,inactive,inactive,inactive,inactive
Cc1ccc2c(Cl)cc(Cl)c(O)c2n1,inactive,inactive,inactive,inactive,-5.73%,inactive,inactive,inactive,inactive,inactive,inactive,inactive,inactive,inactive,inactive,inactive,inactive,inactive,inactive,inactive
O=C(O)c1cc(C(=O)O)cc([N+](=O)[O-])c1,inactive,inactive,inactive,inactive,8.3%,inactive,inactive,inactive,inactive,inactive,inactive,inactive,inactive,inactive,inactive,inactive,inactive,inactive,inactive,inactive
CCOc1ccccc1O,inactive,inactive,inactive,inactive,-54.1%,inactive,inactive,inactive,inactive,inactive,inactive,inactive,inactive,inactive,inactive,inactive,19.5 µM (active),inactive,inactive,inactive
C=CC(C)(O)CC/C=C(/C)CCC=C(C)C (stereo unspecified),inactive,inactive,inactive,inactive,0.65%,inactive,inactive,inactive,inactive,inactive,inactive,inactive,inactive,inactive,inactive,inactive,inactive,inactive,inactive,inactive
C[C@H](N)C(=O)N[C@@H](C)C(=O)NC1[C@H]2CN(c3nc4c(cc3F)c(=O)c(C(=O)O)cn4-c3ccc(F)cc3F)C[C@@H]12 (stereo partly specified),inactive,inactive,inactive,inactive,0.749%,inactive,inactive,inactive,inactive,inactive,inactive,inactive,inactive,inactive,inactive,inactive,,inactive,inactive,inactive
O=C(Cl)c1cc(Cl)cc(Cl)c1,inactive,inactive,inactive,inactive,-8.34%,inactive,inactive,inactive,inactive,inactive,inactive,inactive,inactive,inactive,inactive,inactive,,inactive,inactive,inactive
